Measurements from PubChem BioAssay.
Results filed as inconclusive are left out. The source made the active and inactive calls.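 How the source made its calls, unless noted: active means normalized viability below 100% at a tested concentration; inactive means the rest.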

What was measured:
[1] = viability loss in pontine glioma line – cell-based, SU-DIPG-XVII, MIPE5.0, CellTiter-Glo, qHTS, dose response (AID 1347060; cut-off not given, nearly all actives have AC50 up to about 26 µM;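 on AC50: cells exposed to compound for 48 hours before viability readout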); conditions: CellTiter-Glo ATP luminescence
[2] = viability loss in pontine glioma line – cell-based, SU-DIPG-XXV, MIPE5.0, CellTiter-Glo, qHTS, dose response (AID 1347065; cut-off not given, nearly all actives have AC50 up to about 26 µM;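 further: cells exposed to compound for 48 hours before ATP readout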); conditions: CellTiter-Glo ATP luminescence
[3] = JHH-DIPG-1 glioma cell viability, MIPE5.0 library, CellTiter-Glo luminescence, qHTS (AID 1347067; cut-off not given, nearly all actives have AC50 up to about 26 µM;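 further: cells exposed to compound for 48 hours before readout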); conditions: JHH-DIPG-1 glioma viability, CellTiter-Glo ATP luminescence
[4] = growth inhibition of DIPG cells – cell-based, MIPE5.0 library, qHTS (AID 1347068; cut-off not given, nearly all actives have IC50 up to about 30 µM;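 on IC50: cells exposed to compound for 48 hours before viability readout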); conditions: SU-DIPG-XXV viability
[5] = viability loss with induced miR-34 in A549 – imaging, A549 dox-inducible miR-34, nuclei and caspase counts, primary screen (AID 1347080;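 active means compounds whose cell count with miR-34 switched on is under 0.7 times the count with it off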); conditions: A549 miR-34 inducible, Hoechst nuclei count, 48 h
[6] = compounds altering HSF1 focus formation in cells – imaging, Selleck Cancer Library (AID 1347162; in the data active means plate-normalised HSF1 focus index below about 0.46); conditions: human cells, HSF1 nuclear foci imaging, at 10 µM; SSMD: measured here: HSF1 foci SSMD mean; cell count: measured here: cell number; plate-normalised HSF1 focus index: stronger effect = lower value
[7] = MELAS cybrid and Rieske KO viability enhancers – cell-based, MELAS cybrids, Rieske KO mouse fibroblasts, CellTiter-Glo, primary screen (AID 1508586;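 active means mean z-score across replicates of 1.96 or higher in either the MELAS or the Rieske mutant cell line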;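 further: z relative to plate mean and SD of compound and empty wells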); conditions: low glucose
[8] = drug combination growth inhibition, ovarian cancer – cell-based, oncology-focused library, rucaparib conditional, profiling panel (AID 1508598); conditions: patient-derived ovarian cancer cells, CellTiter-Glo viability, 144 h, stronger effect = lower value

CCC(CC)CC1(C(=O)Nc2ccccc2SC(=O)C(C)C)CCCCC1
active: viability ([8]; at 0.000305 µM, OCI-P5x cells, with rucaparib 20 µM, 100% = cells with rucaparib alone) 92.5% | viability ([8]; at 0.000305 µM, OCI-P5x cells, without rucaparib) 91.2% | viability ([8]; at 0.00122 µM, OCI-P5x cells, with rucaparib 20 µM, 100% = cells with rucaparib alone) 97.3% | viability ([8]; at 0.00122 µM, OCI-P5x cells, without rucaparib) 96% | viability ([8]; at 0.00488 µM, OCI-P5x cells, without rucaparib) 99.6% | viability ([8]; at 0.313 µM, OCI-C5x cells, with rucaparib 10 µM, 100% = cells with rucaparib alone) 99.9%
9550: cell count ([5]; measured here: total cells with miR-34 induction, stronger effect = lower value)
6890: cell count [6]
1.84: SSMD [6]
0.858: fold change ([5]; measured here: relative caspase fold change +Dox/-Dox)
10700: cell count ([5]; measured here: total cells without miR-34 induction)
inactive: outcome [1] | outcome [2] | outcome [3] | outcome [4] | fold change ([5]; stronger effect = lower value, cell number ratio, induced over uninduced) 0.89 | plate-normalised HSF1 focus index [6] 1.09 | z-score ([7]; MELAS cybrid survival, CellTiter-Glo 48 h, stronger effect = higher value) -0.325 | viability ([8]; at 0.000305 µM, OCI-C5x cells, with rucaparib 10 µM, 100% = cells with rucaparib alone) 115% | viability ([8]; at 0.000305 µM, OCI-C5x cells, without rucaparib) 112% | viability ([8]; at 0.00122 µM, OCI-C5x cells, with rucaparib 10 µM, 100% = cells with rucaparib alone) 109% | viability ([8]; at 0.00122 µM, OCI-C5x cells, without rucaparib) 105% | viability ([8]; at 0.00488 µM, OCI-C5x cells, with rucaparib 10 µM, 100% = cells with rucaparib alone) 111% | viability ([8]; at 0.00488 µM, OCI-C5x cells, without rucaparib) 114% | viability ([8]; at 0.00488 µM, OCI-P5x cells, with rucaparib 20 µM, 100% = cells with rucaparib alone) 101% | viability ([8]; at 0.0195 µM, OCI-C5x cells, with rucaparib 10 µM, 100% = cells with rucaparib alone) 127% | viability ([8]; at 0.0195 µM, OCI-C5x cells, without rucaparib) 110% | viability ([8]; at 0.0195 µM, OCI-P5x cells, with rucaparib 20 µM, 100% = cells with rucaparib alone) 104% | viability ([8]; at 0.0195 µM, OCI-P5x cells, without rucaparib) 108% | viability ([8]; at 0.0781 µM, OCI-C5x cells, with rucaparib 10 µM, 100% = cells with rucaparib alone) 110% | viability ([8]; at 0.0781 µM, OCI-C5x cells, without rucaparib) 115% | viability ([8]; at 0.0781 µM, OCI-P5x cells, with rucaparib 20 µM, 100% = cells with rucaparib alone) 104% | viability ([8]; at 0.0781 µM, OCI-P5x cells, without rucaparib) 103% | viability ([8]; at 0.313 µM, OCI-C5x cells, without rucaparib) 121% | viability ([8]; at 0.313 µM, OCI-P5x cells, with rucaparib 20 µM, 100% = cells with rucaparib alone) 107% | viability ([8]; at 0.313 µM, OCI-P5x cells, without rucaparib) 103% | viability ([8]; at 1.25 µM, OCI-C5x cells, with rucaparib 10 µM, 100% = cells with rucaparib alone) 113% | viability ([8]; at 1.25 µM, OCI-C5x cells, without rucaparib) 126% | viability ([8]; at 1.25 µM, OCI-P5x cells, with rucaparib 20 µM, 100% = cells with rucaparib alone) 107% | viability ([8]; at 1.25 µM, OCI-P5x cells, without rucaparib) 102% | viability ([8]; at 5 µM, OCI-C5x cells, with rucaparib 10 µM, 100% = cells with rucaparib alone) 110% | viability ([8]; at 5 µM, OCI-C5x cells, without rucaparib) 120% | viability ([8]; at 5 µM, OCI-P5x cells, with rucaparib 20 µM, 100% = cells with rucaparib alone) 103% | viability ([8]; at 5 µM, OCI-P5x cells, without rucaparib) 108%
1.25: z-score ([7]; Rieske KO mouse fibroblast survival, CellTiter-Glo 72 h)

C[C@]1(C(=O)N(CCCC(=O)O)Cc2cccc(Cl)c2)CCN1C(=O)c1csc2ccccc12
inactive: outcome [1] | outcome [2] | outcome [3] | outcome [4]

CC(C)(CO)n1cc(C(=O)c2cncc(NC(=O)Cc3ccc(Cl)cn3)c2)c2cnc(N)nc21
inactive: outcome [1] | outcome [2] | outcome [3] | outcome [4]

O=C(O)c1cnn(-c2nc3cc(OC(F)(F)F)c(Cl)cc3[nH]2)c1
inactive: outcome [1] | outcome [2] | outcome [3] | outcome [4]

N=C(N)c1ccc2nc(-c3cc(CC(=O)N[C@@H](CC(=O)O)C(=O)O)cc(-c4cc(S(N)(=O)=O)ccc4O)c3O)[nH]c2c1
inactive: outcome [1] | outcome [2] | outcome [3] | outcome [4]

CCNCCS(=O)(=O)NC[C@@]1(c2ccccc2)SC(NC(=O)C(C)(C)C)=NN1C(=O)C(C)(C)C
active: AC50 [1] 7.42 nM | AC50 [2] 4.68 nM | IC50 [4] 2.96 nM
